Results filed as inconclusive are left out. Calls of active or inactive are those of the source. The call rests on the fitted dose curve; in most records, active means well fitted inhibition curve with a large enough effect; inconclusive means small, poorly fitted or top-dose-only effect; inactive means flat fitted curve, though single readings scatter.
Assays:
[1] = qHTS profiling for inhibitors of Plasmodium falciparum proliferation (AID 504749);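 further: 0% = DMSO vehicle and full inhibition = artemisinin control; nearly all actives have a fitted effect of over 60% in size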; details: P. falciparum in erythrocytes, SYBR Green DNA, 72 h, at 28.7 µM (top of the series)
Summary of the method: (§1)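 SYBR Green fluorescence (ex 485 nm, em 535 nm) reports parasite DNA after 72 h compound exposure of infected red cells at 0.3% parasitemia, 2.5% hematocrit; signal normalized to 0.29 uM artemisinin and vehicle wells.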

[2] = system: 3D7; experiment: as above; details: P. falciparum in erythrocytes, SYBR Green DNA, 72 h; series mostly up to 28.7 µM
Summary of the method: as §1

[3] = system: 7G8; experiment: as above; details: P. falciparum in erythrocytes, SYBR Green DNA, 72 h; series mostly up to 28.7 µM
Summary of the method: as §1

[4] = system: AA1029; experiment: as above; details: P. falciparum in erythrocytes, SYBR Green DNA, 72 h; series mostly up to 28.7 µM
Summary of the method: as §1

[5] = system: AS120; experiment: as above; details: P. falciparum in erythrocytes, SYBR Green DNA, 72 h; series mostly up to 28.7 µM
Summary of the method: as §1

[6] = system: ATS189; experiment: as above; details: P. falciparum in erythrocytes, SYBR Green DNA, 72 h; series mostly up to 28.7 µM
Summary of the method: as §1

[7] = system: ATS95; experiment: as above; details: P. falciparum in erythrocytes, SYBR Green DNA, 72 h; series mostly up to 28.7 µM
Summary of the method: as §1

[8] = system: C2A; experiment: as above; details: P. falciparum in erythrocytes, SYBR Green DNA, 72 h; series mostly up to 28.7 µM
Summary of the method: as §1

[9] = system: CP185; experiment: as above; details: P. falciparum in erythrocytes, SYBR Green DNA, 72 h; series mostly up to 28.7 µM
Summary of the method: as §1

[10] = system: CP191; experiment: as above; details: P. falciparum in erythrocytes, SYBR Green DNA, 72 h; series mostly up to 28.7 µM
Summary of the method: as §1

[11] = system: CP192; experiment: as above; details: P. falciparum in erythrocytes, SYBR Green DNA, 72 h; series mostly up to 28.7 µM
Summary of the method: as §1

[12] = system: CP194; experiment: as above; details: P. falciparum in erythrocytes, SYBR Green DNA, 72 h; series mostly up to 28.7 µM
Summary of the method: as §1

[13] = system: CP201; experiment: as above; details: P. falciparum in erythrocytes, SYBR Green DNA, 72 h; series mostly up to 28.7 µM
Summary of the method: as §1

[14] = system: CP203; experiment: as above; details: P. falciparum in erythrocytes, SYBR Green DNA, 72 h; series mostly up to 28.7 µM
Summary of the method: as §1

[15] = system: CP211; experiment: as above; details: P. falciparum in erythrocytes, SYBR Green DNA, 72 h; series mostly up to 28.7 µM
Summary of the method: as §1

[16] = system: CP215; experiment: as above; details: P. falciparum in erythrocytes, SYBR Green DNA, 72 h; series mostly up to 28.7 µM
Summary of the method: as §1

[17] = system: CP217; experiment: as above; details: P. falciparum in erythrocytes, SYBR Green DNA, 72 h; series mostly up to 28.7 µM
Summary of the method: as §1

[18] = system: CP237; experiment: as above; details: P. falciparum in erythrocytes, SYBR Green DNA, 72 h; series mostly up to 28.7 µM
Summary of the method: as §1

[19] = system: CP238; experiment: as above; details: P. falciparum in erythrocytes, SYBR Green DNA, 72 h; series mostly up to 28.7 µM
Summary of the method: as §1

OC1C(O)C(O)C(O)C(O)C1O (stereo not given)
inactive: activity, negative = inhibition ([1]; parasite line A) 1.75% | activity, negative = inhibition ([1]; parasite line B) 14.4% | Potency [2] | Potency [3] | Potency [4] | Potency [5] | Potency [6] | Potency [7] | Potency [8] | Potency [9] | Potency [10] | Potency [11] | Potency [12] | Potency [13] | Potency [14] | Potency [15] | Potency [16] | Potency [17] | Potency [18] | Potency [19]

CC(C)Cc1ccc(CC(=O)O)cc1
inactive: activity, negative = inhibition ([1]; parasite line A) 5.78% | activity, negative = inhibition ([1]; parasite line B) 6.05% | Potency [2] | Potency [3] | Potency [4] | Potency [5] | Potency [6] | Potency [7] | Potency [8] | Potency [9] | Potency [10] | Potency [11] | Potency [12] | Potency [13] | Potency [14] | Potency [15] | Potency [16] | Potency [17] | Potency [18] | Potency [19]

CCCCCCCCCCCCCC(=O)OC(C)C
inactive: activity, negative = inhibition ([1]; parasite line A) 2.55% | activity, negative = inhibition ([1]; parasite line B) 10.9% | Potency [2] | Potency [3] | Potency [4] | Potency [5] | Potency [6] | Potency [7] | Potency [8] | Potency [9] | Potency [10] | Potency [11] | Potency [12] | Potency [13] | Potency [14] | Potency [15] | Potency [16] | Potency [17] | Potency [18] | Potency [19]

CCCCC(CC)COC(=O)c1ccc(N(C)C)cc1 (stereo not given)
inactive: activity, negative = inhibition ([1]; parasite line A) 7.25% | activity, negative = inhibition ([1]; parasite line B) -4.81% | Potency [2] | Potency [3] | Potency [4] | Potency [5] | Potency [6] | Potency [7] | Potency [8] | Potency [9] | Potency [10] | Potency [11] | Potency [12] | Potency [13] | Potency [14] | Potency [15] | Potency [16] | Potency [17] | Potency [18] | Potency [19]

FC(F)(F)C(F)(F)C(F)(F)C(F)(F)C(F)(F)C(F)(F)C(F)(F)C(F)(F)Br
inactive: activity, negative = inhibition ([1]; parasite line A) 2.77% | activity, negative = inhibition ([1]; parasite line B) -1.15% | Potency [2] | Potency [3] | Potency [4] | Potency [5] | Potency [6] | Potency [7] | Potency [8] | Potency [9] | Potency [10] | Potency [11] | Potency [12] | Potency [13] | Potency [14] | Potency [15] | Potency [16] | Potency [17] | Potency [18] | Potency [19]
